# Assay outcomes: PubChem, Broad Institute
# In the library only some 1.2% were active in any assay of this set; here they are far more common.
# RAD52 inh – RAD52 DNA annealing inhibitors, primary screen, biochemical, FRET, single point, set 2; DNA repair protein RAD52 homolog (Homo sapiens), P43351; recombinant RAD52 DNA annealing, FRET fluorescence; inhibition, % at 18.7 µM; 0.46% of 360,000 active; AID 651710, 2012;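 active means every replicate showing at least 50% inhibition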
# Casp6 inh – human caspase-6 inhibitors, primary screen, biochemical, VEID-R110 fluorescence, single point, set 2 | P55212 | purified caspase-6, Z-VEID-R110 cleavage fluorescence | inhibition, % at 12.5 µM | 0.53% of 350,000 active;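 active means mean inhibition across replicates at least about 35%, with every replicate also reaching that limit, limit read from the data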;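 further: 0% = median of neutral control wells and 100% = no fluorescence left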
# Target sequence (P55212 24-179 limits assumed): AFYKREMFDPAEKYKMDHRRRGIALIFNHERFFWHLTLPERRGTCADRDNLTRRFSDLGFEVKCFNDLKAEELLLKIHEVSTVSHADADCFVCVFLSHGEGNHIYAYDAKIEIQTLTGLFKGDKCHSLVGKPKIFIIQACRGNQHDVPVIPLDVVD
# Target sequence (P55212 194-293 limits assumed): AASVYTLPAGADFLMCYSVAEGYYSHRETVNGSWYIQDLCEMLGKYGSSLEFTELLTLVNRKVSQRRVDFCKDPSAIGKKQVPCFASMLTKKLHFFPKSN
# AF4-AF9 inh – inhibitors of AF4 peptide binding to AF9, primary screen, biochemical, AlphaScreen, biotin-AF4 peptide, FLAG-AF9, single point | Protein AF-9 (Homo sapiens), P42568 | inhibition, % at 10 µM | 0.47% of 350,000 active | AID 651704, 2012;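 active means every replicate reaching a set inhibition limit, whatever the replicate mean, cut at about 25% in these data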;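 further: 0% = plate neutral control median and 100% = total signal loss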
# RAD54 branch – inhibitors of human RAD54 branch migration, primary screen, biochemical, fluorescence, single point | DNA repair and recombination protein RAD54-like (Homo sapiens), Q92698 | RAD54 Holliday junction branch migration, FAM/BHQ fluorescence | inhibition, % at 10.4 µM | 0.14% of 360,000 active | AID 602329, 2012;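 active means mean normalized replicate activity at least 40 and at least half of replicates scoring 40 or more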;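 further: 0% = median of neutral control wells and 100% = median of positive control wells; inhibitors cause a drop in the FAM fluorescence signal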
# N-glyco inh – increase of ERlucT glycosylation luciferase signal, primary screen, N-linked glycosylation inhibitor project, D54 ERlucT cells, luminescence, set 2; D54 ERlucT glycosylation luciferase reporter, 24 h; percent of 100 nM tunicamycin response; 0.23% of 360,000 active; reporter increase, % at 12.5 µM;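 active means mean luciferase reporter signal, scaled so untreated is 0 and the glycosylation-blocking control 100, at or above a set limit in every replicate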;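 further: luciferase carries N-glycosylation sites so blocking glycosylation raises the light; 0% = median of neutral control wells and 100% = median of 100 nM tunicamycin wells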
# Starred values were filed as active, the others as inactive; x = not tested or not shown.
SMILES,RAD52 inh,Casp6 inh,AF4-AF9 inh,RAD54 branch,N-glyco inh
C/C(=N/NC(=O)c1cc(O)c(O)c(O)c1)c1ccc([N+](=O)[O-])cc1,14,74*,3,x,1
CS(=O)(=O)N1C[C@@H](O)COC[C@H]2O[C@@H](CC(=O)NCc3ccc(-c4ccccc4)cc3)CC[C@@H]21,59*,1,17,19,x
Cc1cc(N2CCN(c3ccc([N+](=O)[O-])c4cccnc34)CC2)c2ccccc2n1,x,x,x,x,105*
CCCNC(=O)N1CC2(CN(CC3CCCCC3)C2)c2c(n(C)c3cc(OC)ccc23)[C@@H]1CO,22,7,33*,x,x
Cc1ccc(-n2nc(-c3ccco3)cc2C(=O)O)cc1,-47,55*,0,x,0
O=[N+]([O-])c1ccccc1C=NNC(=S)NN=Cc1ccccc1[N+](=O)[O-],-20,3,2,-2,28*
CC(=NNC(=S)N1CCCCC1)c1ccccn1,-10,1,1,x,-10
CCN=C1S/C(=C/c2ccc(-c3ccc(Cl)cc3C(=O)O)o2)C(=O)N1CC,-310,36*,0,x,1
COc1ccc2c3c([nH]c2c1)[C@H](CO)N(S(=O)(=O)c1cn(C)cn1)CC31CCN(Cc2ccccc2)CC1,x,x,15,x,x
Cn1cc(C(=O)N/N=C/C(Br)=C/c2ccccc2)ccc1=O,-9,2,-14,x,25*
CCNC(=O)Nc1ccc2c(c1)C(=O)N(C)[C@H]1CC[C@@H](CC(=O)NCCN3CCCC3)O[C@H]1CO2,x,x,x,-7,x
Cc1ccc(NC(=O)C(c2ccccc2)N2CCN(CC(=O)N3CCOCC3)CC2)cc1Cl (centres undefined),-5,47*,-1,-5,-1
O=S(=O)(c1ccc(F)cc1)N1CCCCN2[C@H](CO)[C@H](c3ccc(C#CC4CCCC4)cc3)[C@H]2C1,58*,1,6,-3,x
COc1ccccc1CN1C[C@@H](C)[C@H](OC)CN(C)C(=O)c2ccc(NC(C)=O)cc2OC[C@@H]1C,7,1,4,-3,x
C[C@@H]1CN([C@H](C)CO)C(=O)CCCn2cc(nn2)CO[C@@H]1CN(C)C(=O)Nc1ccc(N2CCN(C)CC2)cc1,3,2,2,2,x
CC(=O)NC(c1ccc(C(C)C)cc1)c1ccc2cccnc2c1O (centres undefined),-4,1,4,5,-10
COc1ccccc1-c1c(C)nn2c(-c3ccccc3)cc(C)nc12,-8,2,27*,x,-8
CCN(CC)CCNC(=O)c1cc(S(=O)(=O)N2CCc3ccccc32)cn1C,-5,-2,-3,13,-4
Clc1ccc(C2=Nn3c(nnc3-c3n[nH]c4c3CCC4)SC2)cc1Cl,x,x,x,0,81*
O=S(=O)(c1ccc(F)cc1)N1CCCCN2[C@H](C1)[C@H](c1ccc(-c3ccccc3F)cc1)[C@@H]2CO,13,-1,-4,4,x
OC1CCCN(Cc2ccc3ccc4cccc5ccc2c3c45)C1 (centres undefined),x,x,x,91*,57*
S=C(Nc1ccc2nsnc2c1)N1CCCC1,-13,47*,5,4,1
Cc1ccccc1-c1ccc(C2[C@@H]3CN(C(=O)C4CCOCC4)C[C@H]2N3)cc1 (some centres undefined),0,1,-6,x,x
C[C@H]1CN([C@@H](C)CO)C(=O)c2c(c3ccccc3n2C)-c2ccccc2CO[C@@H]1CN(C)C(=O)CCN(C)C,59*,-2,-3,8,x
COc1ccc(NC(=O)Nc2ccc3c(c2)C(=O)N([C@H](C)CO)C[C@@H](C)[C@H](CN(C)Cc2ccc4c(c2)OCO4)OCCCC[C@@H](C)O3)cc1,2,0,27*,2,x
SMILES,RAD52 inh,Casp6 inh,AF4-AF9 inh,RAD54 branch,N-glyco inh
CCCC#Cc1cnc2c(c1)C(=O)N([C@@H](C)CO)C[C@@H](C)[C@H](CN(C)C(=O)c1cccc(F)c1)O2,3,-2,-3,-6,x
COc1cc(Br)cc(/C=N/NC(=O)Cc2ccccc2)c1O,-3,1,79*,x,-3
O=C1NN(c2ccccc2)C(=O)/C1=C/c1ccc(Sc2ccc(Cl)cc2)o1,-31,40*,4,x,35*
Cc1ccc(CNC(=O)CN2CCN(Cc3ccc(C)cc3)C2=O)cc1,x,x,x,-6,0
C(=N\N1CCN(Cc2ccccc2)CC1)/c1ccccc1,-12,2,-66,x,0
CCOc1ccc(S(=O)(=O)NCC2(N3CCCCC3)CCCCC2)cc1,-11,-1,4,-9,-4
O=C(COc1ccc(S(=O)(=O)NC2CCCCC2)cc1Cl)Nc1ccc2c(c1)OCO2,x,x,x,12,-3
COc1cccc(S(=O)(=O)N2[C@@H]3CNC[C@H]2C3c2ccc(-c3cccc(C)c3)cc2)c1 (some centres undefined),41,1,-15,x,x
C[C@@H]1CN([C@H](C)CO)C(=O)Cc2cc(NC(=O)c3ccncc3)ccc2O[C@H]1CN(C)S(=O)(=O)c1ccc(F)cc1,5,-1,0,2,x
Cc1ccc(Nc2c(-c3ccccn3)nc3cc(C)ccn23)cc1,8,2,37*,-2,-1
C[C@H](O)C#Cc1ccc2c(c1)O[C@@H](CN(C)C(=O)C1CCCCC1)[C@H](C)CN([C@H](C)CO)S2(=O)=O,-10,3,-1,-5,x
O=C(Oc1cccc(-n2cnnn2)c1)c1ccccc1Cl,-19,46*,-1,x,0
Cc1nn(C)cc1NC(=O)C[C@H]1CC[C@H]2[C@@H](COc3ccc(NC(=O)Nc4cccc(Cl)c4)cc3C(=O)N2C)O1,6,0,2,-1,x
CN(C)CCn1c(=O)n(Cc2ccccc2)c(=O)c2c3c(sc21)CCCCC3,14,4,26*,1,0
COC(=O)C[C@@H]1CC[C@H](NS(=O)(=O)c2ccc(OC)cc2)[C@@H](CO)O1,16,0,-2,-6,x
Cc1ccc(C)c(N(C(=O)c2csnn2)C(C(=O)NC2CCCCC2)c2ccccn2)c1 (centres undefined),-6,2,37*,-3,-1
CC(=O)c1ccc(OCC(O)CN2CCN(CCN3C(=O)c4cccc5cccc(c45)C3=O)CC2)cc1 (centres undefined),x,x,x,x,56*
O=C(Nc1ccc2c(c1)[C@@H]1C[C@@H](CC(=O)N3CCCCC3)O[C@H](CO)[C@@H]1O2)C1CCC1,9,-3,-1,-9,x
O=C(COC(=O)c1ccc([N+](=O)[O-])o1)Nc1ccc(Br)cc1F,-7,38*,1,0,0
CC(C)(C)N(Cc1ccccc1)C(=O)COC(=O)c1ccc([N+](=O)[O-])o1,-16,45*,6,4,-1
COc1ccc(NC(=S)NCCc2ccccc2)c(C)c1,-20,36*,1,-7,-4
